# In PubChem BioAssay AID1778 (Sanford-Burnham Center for Chemical Genomics, 2009):
# The whole screen tested about 290,000 compounds, of which about 260 (0.09%) were called active. The entries come from a sample that favours actives as a whole. Results with a measured potency or affinity are listed apart. Unmarked numbers belong to inactive results. No stated cut-off is given here; in the data, active means inhibition above about 50%; inactive means the rest.
# Molecular target: Kappa-type opioid receptor (Homo sapiens) (UniProt P41145)
# Assay: kappa opioid receptor blockers – cell-based, luminescence, uHTS (AID 1778)
# Conditions: KOR beta-arrestin recruitment, antagonist mode, active compounds read high; at 10 µM unless noted
# Sequence of Kappa-type opioid receptor (Homo sapiens) (P41145 whole entry, looked up): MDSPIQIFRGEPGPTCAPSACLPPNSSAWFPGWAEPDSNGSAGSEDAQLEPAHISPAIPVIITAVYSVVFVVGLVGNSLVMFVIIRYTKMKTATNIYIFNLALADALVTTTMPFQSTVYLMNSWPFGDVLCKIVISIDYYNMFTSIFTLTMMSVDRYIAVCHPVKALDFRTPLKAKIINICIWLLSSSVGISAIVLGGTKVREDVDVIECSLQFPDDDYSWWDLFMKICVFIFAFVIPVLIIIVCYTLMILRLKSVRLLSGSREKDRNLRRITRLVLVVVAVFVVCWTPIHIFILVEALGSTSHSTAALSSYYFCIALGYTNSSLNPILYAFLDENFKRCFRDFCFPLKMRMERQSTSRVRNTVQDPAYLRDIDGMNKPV
row,Structure (SMILES),inhibition
1,O=C(O)c1ccc(-c2ccccc2)[nH]c1=O,5.6%
2,Cc1c(Cl)cccc1NC(=S)N1CCCN(Cc2ccccc2F)C1,-15.1%
3,CCCCN(C)CC(O)Cn1cc(/C=C/C(=O)c2cccs2)c2ccccc21 (stereo not given),19.9%
4,Cc1ccc(N=Nc2cc(C)ccc2O)c(C)c1,19.5%
5,O=C(CSC1=NC(=O)C(c2ccccc2)C(=O)N1)Nc1cccc(Cl)c1 (stereo not given),-48.8%
6,O=C(Nc1nnc(C2=COCCO2)o1)c1cccc(C(F)(F)F)c1,16%
7,CCCSc1cc(NCCOC(=O)CCC)c([N+](=O)[O-])c2nonc12,-2.8%
8,O=[N+]([O-])c1c(NCCCO)cc(Sc2nc3ccccc3s2)c2nonc12,42.1%
9,CC1(C)CC(=O)c2cc(OCC(=O)NCCN3CCOCC3)ccc2O1,-16.7%
10,Cc1ccc(NC(=O)C23CCC(C)(C(=O)[C@H]2Br)C3(C)C)cc1 (stereo not given in full),-3.6%
11,CNc1ncnc(Sc2ccc(Cl)cc2)c1[N+](=O)[O-],8.9%
12,NS(=O)(=O)c1ccc(NC(=O)Nc2ccc(S(N)(=O)=O)cc2)cc1,27.6%
13,COc1ccc(C)cc1N(C(=O)c1ccco1)C(C(=O)NC1CCCC1)c1ccc(N2CCOCC2)cc1 (stereo not given),5.8%
14,NS(=O)(=O)c1ccc(Nc2ccc([N+](=O)[O-])c3nonc23)cc1,-10.8%
15,O=C(Nc1ccc(OC(F)(F)F)cc1)c1ccc2ccccc2n1,-27.1%
16,CC(NC(=O)Cn1nc(C(=O)O)c2ccccc2c1=O)C12CC3CC(CC(C3)C1)C2 (stereo not given),-21.3%
17,O=C(Cn1cnc2c(cnn2-c2ccccc2)c1=O)N1CCCc2ccccc21,-16.3%
18,CCCCN1C(=O)/C(=C/C=C2\N(C)c3ccccc3C2(C)C)SC1=S,6.8%
19,CN1N=C(C(=O)N2CCc3c([nH]c4ccccc34)C2c2ccccc2Cl)CCC1=O (stereo not given),-7%
20,CCc1nnc(NC(=O)CSc2nnc(CNc3cccc(Cl)c3)n2CC)s1,-7.1%
21,Cc1cc(N)nc2nc(C(F)(F)F)nn12,-5.6%
22,COc1ccc(S(=O)(=O)N2CCN(c3ccccn3)CC2)cc1[N+](=O)[O-],5.2%
23,O=C1CSC(c2ccccc2Br)N1c1ccc(Cl)cn1 (stereo not given),2.8%

row,Structure (SMILES),inhibition
1,CCOc1ccc(NC(=O)c2ccc(NC(=S)NC3CCCCC3)cc2)cc1,5.4% [at 20 µM]
2,O=C(COc1ccc2c(C(F)(F)F)cc(=O)oc2c1)NCc1cccs1,-40.4%
3,COc1ccccc1N1CCN(CC(=O)c2c(C)[nH]c3ccccc23)CC1,-0.2%
4,Cc1ccnc(NC(=O)c2sc3cc(Cl)ccc3c2Cl)c1,9.3%
5,C/C(=N\NC(N)=S)c1ccccc1,11.9%
6,CC(=O)NC(=S)Nc1cccc([N+](=O)[O-])c1,30.8%
7,O=Nc1ccc(O)c2ncccc12,7.2%
8,CN(CC(=O)Nc1ccc(F)c(F)c1F)C(=O)c1ccc(=O)[nH]c1,31.4%
9,Oc1ccc(N=Nc2ccc3c(c2)OCO3)c2ccccc12,85.1% (active)
10,CN(C)S(=O)(=O)c1cccc(N=c2scc(-c3ccc4c(c3)NC(=O)CO4)n2CC2CCCO2)c1 (stereo not given),-17.4%
11,N#Cc1c(C(F)(F)F)cc(-c2ccc(Cl)c(Cl)c2)nc1SCCN1CCOCC1,-29.4%
12,CC(C)CNC(=S)N(CCCN(C)C)Cc1cc2cc3c(cc2[nH]c1=O)OCCO3,-1.3% [at 20 µM]
13,Cc1ccc(-n2[nH]c(C)c(/C=N/c3cccc(C)n3)c2=O)cc1,21.8%
14,O=C(NCc1ccccc1Cl)c1cc(=O)[nH]c2ccccc12,4.5%
15,O=S(=O)(Nc1cccc2ccccc12)c1cccs1,2.3%
16,Cc1cccc(Cc2cnc(NC(=O)c3ccc(C)o3)s2)c1,-9.9%
17,Oc1ccc(N=Nc2c(O)ccc3ccccc23)cc1,32%
18,O=C(CC1C(=O)NCCN1Cc1ccccc1C(F)(F)F)NCCc1ccccn1 (stereo not given),-9.9% [at 20 µM]
19,N#Cc1ccc(C(=O)Nc2nnc(-c3cccs3)o2)cc1,-5.8%
20,CCc1ccc(CN2CCC(C(=O)Nc3cccc(-c4nnc(C)s4)c3)CC2)o1,-24.6%
21,COc1ccccc1N=Nc1ccc(O)c2ncccc12,-19.2%
22,COc1cc(CNS(=O)(=O)c2ccc3c(c2)CC(C)N3C(=O)C2CCC2)cc(OC)c1OC (stereo not given),-10.7%
23,Oc1ccc(/C=N/Nc2ccnc3cc(Cl)ccc23)c(O)c1,3.8%

row,Structure (SMILES),inhibition
1,CCCc1nc2sc3c(=O)[nH]cnc3c2c2c1CCCC2,-21.3%
2,CCOC(=O)/C(C#N)=C\c1ccco1,-16.4%
3,CN(CC(=O)Nc1cccnc1)S(=O)(=O)c1cc(Cl)ccc1Cl,4.2%
4,CCN(CC)C(=O)Oc1ccc(Cl)c2cccnc12,16.1% [at 20 µM]
5,Cc1ccc(C(=O)Nc2ccccc2Sc2ccccc2)cc1,5.8%
6,Oc1csc(Cc2nc(-c3ccc4ccccc4c3)cs2)n1,22.5%
7,COc1ccccc1N1CCN(Cc2cc(Br)c(O)c3ncccc23)CC1,63.3% (active)
8,Cc1ccc(-c2nc(N/N=C/c3ccncc3)c3ccccc3n2)cc1,2.4%
9,CCOc1ccc(S(=O)(=O)N(C)CC(=O)NCc2ccco2)cc1,5%
10,Cc1ccccc1N(C(=O)c1snc(C(N)=O)c1N)C(C(=O)NCc1ccccc1)c1ccc(O)cc1 (stereo not given),-9.4%
11,CCc1ccc(N(CC(=O)NC)S(C)(=O)=O)cc1,9.3%
12,CCOc1ccc(CNc2ccc3c(c2)nc(C)n3C)cc1,7.3%
13,Cc1ccc(S(=O)(=O)Nc2ccnc3ccccc23)cc1,6.9%
14,CCN(CC)CCCNC(=O)c1cc(Sc2nnc(C)s2)nc2ccccc12,-6.1%
15,CN1/C(=C\C=C2/SC(=S)N(CC(=O)O)C2=O)C(C)(C)c2ccccc21,77.1% [at 20 µM] (active)
16,CCC(=O)N1CC2(CC(c3cccc(NC(=O)COc4ccc(Cl)cc4)c3)=NO2)C[C@@H]1C(N)=O (stereo not given in full),8.3%
17,COc1ccc(/C=C2\SC(=N)N(c3ccc(F)cc3)C2=O)cc1OC,-9.7%
18,O=C(Nc1ccc(S(=O)(=O)Nc2ncccn2)cc1)c1ccc(S(=O)(=O)N2CCCC2)cc1,34.1%
19,COCCN(C(=O)c1cccc(OC)c1)c1nnc(-c2ccncc2)s1,24.5%
20,O=C(Nc1cccc(C(F)(F)F)c1)Oc1ccc(Cl)c2cccnc12,65.4% (active)
21,C/C(=N/NC(=O)CNC(=O)c1ccccn1)c1ccc([N+](=O)[O-])cc1,6.2%
22,Oc1ccc2ccccc2c1/C=N/c1nccs1,-15.8%
23,Cc1nc(Cl)c(Cl)n1CCOc1ccccc1,-4.6%

row,Structure (SMILES),inhibition
1,Cc1ccc(C(=O)N[C@@H](C)CN2C3=NC[C@H](C)N3C[C@H]2Cc2ccc(O)cc2)cc1Br,45.3%
2,O=C(NNC(=O)C12CC3CC(CC(C3)C1)C2)c1cnccn1,27.4%
3,Cc1ccc(-c2nnn(CC(=O)N(c3ccccc3)C(C(=O)NC3CCCC3)c3ccncc3)n2)o1 (stereo not given),5.7%
4,COc1ccc(NS(=O)(=O)c2cc(NC(=O)c3cccnc3Cl)ccc2N2CCCC2)cc1,37.4%
5,CCCCN(CCCNC(=O)C1CCN(S(=O)(=O)CC)CC1)c1ccccc1,23.2%
6,CCOC(=O)c1c(CN2CCCCC2)n(C)c2ccc(OC)c(S(=O)(=O)c3ccccc3)c12,4.2%
7,C/C=N/NC(=O)CCNC(=O)c1ccccc1,-40%
8,CCN(CC)c1cc(NCCO)c([N+](=O)[O-])c2nonc12,-13.9%
9,Cn1ccnc1Sc1ccccc1[N+](=O)[O-],6.9%
10,COc1ccc(C(=O)Nc2ccccc2C(=O)N/N=C/c2ccncc2)cc1OC,-18.4%
11,CCCNC(=O)COc1cccc(C(=O)NCc2ccccc2)c1,16.7%
12,CNC(=O)CSc1nc2ccccc2c(=O)n1-c1cc(OC)ccc1OC,0.7%
13,O=C1CC(C2CCCO2)C(=O)N1c1ccccc1 (stereo not given),-21.9%
14,Cc1csc(SCC(=O)NC(=O)C2CCCCC2)n1,-17.4%
15,CCOC(=O)N1CCN(C(=O)CNC(=O)c2ccc(Br)o2)CC1,3.7% [at 20 µM]
16,Cc1cccc(C)c1NC(=O)C(c1cccs1)N(Cc1ccco1)C(=O)Cn1nnc2ccccc21 (stereo not given),53.4% (active)
17,CC(=O)/C(=N\Nc1cccc(Cl)c1)Sc1cccc2cccnc12,9.1%
18,Oc1csc(Cc2nc(-c3ccccc3F)cs2)n1,-33.9%
19,Cc1ccc(Cc2cnc(NC(=O)c3cccs3)s2)cc1,-17.2%
20,COc1ccc(CC(=O)Nc2ccc(OC)nc2)cc1,35.7%
21,C/C=C(/C)C(=O)O[C@@H]1c2cc3c(c(OC)c2-c2c(cc(OC)c(OC)c2OC)[C@@H](OC(C)=O)[C@@H](C)[C@H]1C)OCO3,10.7%
